# Bioassay records: PubChem BioAssay, National Center for Advancing Translational Sciences (NCATS)
# ALOX12 inh = inhibitors of human 12S-lipoxygenase ALOX12 | actives 1.1% (n = 580,000) | purified 12hLO, xylenol orange hydroperoxide absorbance | Potency, µM (titrated, usually from 108 µM), actives largely listed as inhibitors
# Target sequence (P18054 whole entry, looked up): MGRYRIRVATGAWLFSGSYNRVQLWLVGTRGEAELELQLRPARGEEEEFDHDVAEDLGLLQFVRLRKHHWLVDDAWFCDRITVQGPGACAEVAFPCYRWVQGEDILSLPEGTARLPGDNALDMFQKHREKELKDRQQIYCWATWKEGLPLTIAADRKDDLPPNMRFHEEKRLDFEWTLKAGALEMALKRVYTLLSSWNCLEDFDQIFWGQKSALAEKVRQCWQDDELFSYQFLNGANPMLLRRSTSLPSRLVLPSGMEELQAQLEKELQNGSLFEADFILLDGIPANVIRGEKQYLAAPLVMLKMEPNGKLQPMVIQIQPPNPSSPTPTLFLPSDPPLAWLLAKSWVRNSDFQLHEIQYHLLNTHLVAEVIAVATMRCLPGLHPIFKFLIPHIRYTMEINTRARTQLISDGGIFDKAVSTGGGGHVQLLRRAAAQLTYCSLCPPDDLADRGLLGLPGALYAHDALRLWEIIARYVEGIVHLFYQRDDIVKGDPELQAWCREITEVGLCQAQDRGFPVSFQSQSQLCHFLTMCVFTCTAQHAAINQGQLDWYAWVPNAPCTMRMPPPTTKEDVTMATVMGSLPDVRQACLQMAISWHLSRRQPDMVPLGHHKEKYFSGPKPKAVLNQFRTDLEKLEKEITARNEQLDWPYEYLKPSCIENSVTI
#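 Hydroperoxide product was detected by ferrous iron/xylenol orange as the 573 to 405 nm absorbance ratio. Arachidonic acid at 40 uM (final) was turned over for 30 min at room temperature by 150 nM human 12hLO, pH 7.0 Hepes buffer, after 15 min compound preincubation.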
# TDP1 cell noCPT = qHTS for Inhibitors of human tyrosyl-DNA phosphodiesterase 1 (TDP1): qHTS in cells in absence of CPT; DT40 Tdp1-/- hTDP1 cells, no CPT, ATP luminescence, 48 h; Potency, µM (doses to about 46.2 µM), hits mostly inhibitors; actives 15% (n = 420,000); AID 686978, 2013; also: nearly all actives have a fitted effect of over 55% in size
#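 Camptothecin absent (DMSO only). Human TDP1-complemented DT40 knockout cells, 400 cells/well, 37 °C for minimum 48 hr; ATP measured via CellTiter-Glo, 30 min dark incubation, luminescence.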
# DT40 TDP1 CPT = growth inhibition of DT40 Tdp1-/-;hTDP1 cells with camptothecin (screen for TDP1 inhibitors) | chicken DT40 Tdp1-/-;hTDP1 cells + 20 nM CPT, ATP luminescence, 48 h | Potency, µM (series often up to 46.2 µM), usual class: inhibitors | actives 12% (n = 420,000); also: nearly all actives have a fitted effect of over 55% in size
#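 Chicken DT40 Tdp1-/- cells stably complemented with human TDP1 were seeded at 400 cells/well in medium containing 20 nM camptothecin, exposed to pin-transferred compounds, and grown at 37 °C for at least 48 hr. Viability was read as ATP luminescence.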
# IL1B secr inh = inhibitors of inflammasome signaling (IL-1 beta secretion). THP-1 LPS/ATP IL-1B secretion, AlphaLISA, 16 h; active compounds read low. AID 743279. activity change, % at 57.5 µM. actives 4.7% (n = 360,000); in the data active = activity change below about -50%; inconclusive = mostly about -30% to -49%
#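 THP-1 cells pretreated 1 hr with compounds (up to 57.5 uM final), then stimulated with LPS (250 ng/mL final) plus ATP (1.25 mM final); secreted IL-1B measured by AlphaLISA after 16 hr, decreased signal indicating inhibition.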
# HT1080NT lethal = kills 2HG-producing HT-1080-NT fibrosarcoma cells; HT-1080-NT fibrosarcoma viability, CellTiter-Glo ATP luminescence, 48 h; Potency, µM (doses to about 46.1 µM), usual class: cytotoxic; actives 1.6% (n = 360,000);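 also: NT is the 2HG producing partner of a matched IDH1 knockdown line; nearly all actives have a fitted effect of over 55% in size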
#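 Toxicity toward the 2HG-producing NT line was scored as %Activity, normalised to DMSO and no-cell wells, from CellTiter-Glo luminescence after 48 hours' treatment.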
# HT1080 IDH1KD tx = kills HT-1080 cells with IDH1 knockdown; HT-1080 IDH1 knockdown viability, ATP luminescence, 48 h; Potency, µM (series often up to 46.1 µM), hits mostly cytotoxic; actives 2% (n = 360,000); AID 686971
#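 After a 2 h attachment period, IDH1KD HT-1080 cells took pin-transferred compound for 48 h at 37 °C; ATP-based luminescence after 10 min room-temperature reagent incubation reported viability.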
# Hits are given with their value; - = inactive; ? = inconclusive; . = no result shown; [ ] = remark or other dose. Many of the other results were omitted from the sample, so hits are more common in it than they were. Unless noted, calls follow the shape of the dose curve; as a rule, active = well fitted curve in the direction sought with a large enough effect; inconclusive = small, poorly fitted or top-dose-only effect, or another doubt; inactive = no such curve, though single readings can be large; an effect the other way counts as inactive or inconclusive.
SMILES,ALOX12 inh,TDP1 cell noCPT,DT40 TDP1 CPT,IL1B secr inh,HT1080NT lethal,HT1080 IDH1KD tx
CC/C=C\CCOC(=O)C(C)C,-,.,.,.,.,.
CCCSc1nnc(-c2cnn(-c3ccccc3)c2-n2cccc2)n1C,?,15µM,18µM,-,-,-
COc1cccc(-c2ccc(CN3CCN(c4ccc(Cl)nn4)C(=O)C3)cc2)c1,-[6.33 µM],.,.,.,.,.
Cc1cc(C)c(NC(=O)/C(C#N)=C/c2ccc(OCc3ccc(F)cc3)cc2)c(C)c1,-,6.5µM,2.6µM,-,-,-
COc1cc2oc(=O)c(CC(=O)NC3CCS(=O)(=O)C3)c(C)c2cc1Cl (stereo unspecified),-,.,.,.,.,.
CSc1ccc(C)c(C(=O)NC2CCCCCCC2)c1,-,.,.,.,.,.
CC1CC(C)CN(C(C)C(=O)Nc2cc(S(=O)(=O)N3CCCCC3)ccc2Cl)C1 (stereo unspecified),-,15µM,?,-,-,-
COC(=O)/C(=C\Nc1ccc(Cl)cc1Cl)NC(=O)c1ccc(Cl)cc1Cl,-,?,21µM,?,?,?
COc1c2c(cc3oc(=O)c4c5ccc(O)cc5oc4c13)OC(C)(C)CC2,-,16µM,16µM,-,-,-
CCCc1c(C(=O)N/N=C(\C)c2ccccn2)nnn1-c1nonc1N,-,1.6µM,2.6µM,-,?,?
COc1ccc(-c2coc3cc4oc(=O)cc(-c5ccccc5)c4cc23)cc1F,-,4.6µM,3.7µM,-,6.5µM,3.7µM
CCOc1ccc(NC(=O)c2cc(S(=O)(=O)N3CCOCC3)ccc2F)cc1,?,?,-,.,.,.
CCn1cnc2c1c(=O)n(CC(=O)c1cc(C)n(CC3CCCO3)c1C)c(=O)n2Cc1ccccc1 (stereo unspecified),-,.,.,.,.,.
COc1ccc(N2CCN(C(=O)c3cccc(F)c3)CC2)c([N+](=O)[O-])c1,-,?,?,-52.5,-,-
Cc1ccc(OCCN2CCC2(C)C(=O)NCc2ccc(C(F)(F)F)cc2)cc1 (stereo unspecified),?,21µM,?,-,?,?
Cn1c(SCc2cccc(F)c2)nc2c([nH]c3ccccc32)c1=O,-,?,7.31µM,.,.,.
COc1ccccc1CCNC(=O)C1CC(=O)N(c2n[nH]c3cccc(F)c23)C1 (stereo unspecified),-,.,.,.,.,.
O=C(O)C1(c2cccc(Cl)c2)CC1,-,.,.,.,.,.
CCOc1ccc(C(=O)Nc2nc3ccccc3[nH]2)cc1OCC,?,8.2µM,21µM,-,?,-
COc1ccc(C(C)(O)c2nc(-c3csc4ccccc34)cs2)cc1 (stereo unspecified),-,4.6µM,2.9µM,-,?,16µM
OC(c1cccc(OCc2ccccc2)c1)c1nnc(-c2ccccc2)o1 (stereo unspecified),-,18µM,18µM,?,-,?
Cc1ccc(S(=O)(=O)NNC(=S)NC(=O)c2ccc([N+](=O)[O-])cc2)cc1,-,-,-,-,-,-
CC(/C=C1\SC(=S)N(NC(=O)c2ccc(O)cc2)C1=O)=C\c1ccccc1,-,-,-,-75.7,-,-
Cc1ccc(NC(=O)C(Cc2c[nH]c3ccccc23)NC(=O)OC(C)(C)C)c(C)c1 (stereo unspecified),-,?,?,.,.,.
CNNC(=S)Nc1cccc(C(F)(F)F)c1,?,-,-,-,-,-
CCOC(=O)Nc1ccc2c3c(cccc13)-c1ccccc1-2,-,20.6µM,18.4µM,-,?,?
